RGS4 inh – Inhibitors of Regulator of G Protein Signaling (RGS) 4: qHTS; 390,000 tested, 0.039% active; Potency, µM (titrated, usually from 114 µM), inactives show at the top dose activity change, negative = inhibition, usual class: inhibitors; AID 504845, 2011; Transcreener GDP fluorescence polarization, RGS4-accelerated GTP hydrolysis; note: % is set by controls: 0 for no effect and ±100 for the full control effect; nearly all actives have a fitted effect of over 75% in size
Target sequence (P49798 whole entry, looked up): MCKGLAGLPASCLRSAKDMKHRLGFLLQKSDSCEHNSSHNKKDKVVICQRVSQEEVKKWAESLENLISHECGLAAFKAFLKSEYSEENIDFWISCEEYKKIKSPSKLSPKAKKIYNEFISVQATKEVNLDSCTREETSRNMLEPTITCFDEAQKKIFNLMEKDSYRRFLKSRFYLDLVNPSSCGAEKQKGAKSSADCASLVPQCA
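MLSMR compounds (23 nl, pin-transferred) preincubated 10 min at room temperature with a 500nM (2x) first reagent, then RGS4 at 900nM (2x) plus Transcreener GDP mix added; fluorescence polarization (620/688 nm) read before and after 90 min at 30 °C.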
EPAC2 agonist – qHTS for Agonist of cAMP-regulated guanine nucleotide exchange factor 4 (EPAC2): primary screen; EPAC2 activation, biochemical qHTS; response scale: 100% = 6.5 mM cAMP response; Potency, µM (highest dose often 154 µM), inactives show at the top dose activation, usual class: activators; 360,000 tested, 0.079% active; AID 720711, 2013; note: nearly all actives have a fitted effect of over 50% in size
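Guanine nucleotide exchange by EPAC2 is measured as reduced fluorescence of BODIPY-GDP once it is released from 250 nM Rap1B. Plates are read kinetically for 30 min at room temperature; results are scaled to 6.5 mM cAMP.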
EPAC1 ag – qHTS for Agonist of cAMP-regulated guanine nucleotide exchange factor 3 (EPAC1): primary screen; 360,000 tested, 0.073% active; Potency, µM (doses to about 154 µM), for the others: top-dose activation, most hits filed as activators; EPAC1 agonist qHTS, biochemical assay; response scale: 100% = response to 6.5 mM cAMP; note: nearly all actives have a fitted effect of over 60% in size
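Nucleotide exchange by EPAC1 (100 nM) on Rap1B–BODIPY-GDP (250 nM) in the presence of 50 uM GDP is tracked fluorescently at 480/540 nm over 30 min. Signals are normalized to a 6.5 mM cAMP control.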
EPAC2 antagonist – qHTS for Antagonist of cAMP-regulated guanine nucleotide exchange factor 2 (EPAC2): primary screen. EPAC2 GEF exchange of Rap1B-BODIPY-GDP, fluorescence. Potency, µM (top dose mostly 114 µM), inactives show at the highest dose activity, negative = inhibition, hits mostly inhibitors. 360,000 tested, 0.18% active; note: % is set by controls: 0 for no effect and ±100 for the full control effect; nearly all actives have a fitted effect of over 45% in size
ERG Ets-DNA blk – qHTS for Small Molecule Inhibitors of the ERG Ets/DNA interaction. Transcriptional regulator ERG (Homo sapiens), P11308. fluorescence polarization, His-ERG Ets domain / labelled DNA. Potency, µM (top dose mostly 76.9 µM), for inactives: at the highest dose FP activity, negative = inhibition, hits mostly inhibitors. 370,000 tested, 0.028% active; active = well fitted inhibition curve with a large enough effect in the polarisation, with a control signal flat; inconclusive = small, poorly fitted or top-dose-only effect, or effect the other way, or a change in a side signal; inactive = no such curve, though single readings can be large or run the other way; the % refers to the polarisation;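 note: polarization taken with two DNA probes labelled with fluorescein and Texas red; % of control where 0% means no effect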
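His-tagged ERG Ets domain (1 uM in the protein solution; 300mM KCl, 50mM Tris-HCl, 1mM EDTA, 1mM DTT, pH 7.5) received compound, then a probe mix of 5 nM fluorescein-DNA and 100nM Texas-615-DNA. Fluorescence polarization was read for both dyes.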
EPAC1 antagonist – qHTS for Antagonist of cAMP-regulated guanine nucleotide exchange factor 3 (EPAC1): primary screen | Potency, µM (titrated, usually from 115 µM), for inactives: at the top dose activity change, negative = inhibition, most hits filed as inhibitors | Rap guanine nucleotide exchange factor 3 (Homo sapiens), O95398 | AID 720709, 2013 | 360,000 tested, 0.14% active | EPAC1 GEF assay, Rap1b-BODIPY-GDP exchange fluorescence;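 note: plate controls were vehicle for no effect and positive control for full effect; nearly all actives have a fitted effect of over 50% in size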
* hit, by the source's call; i = inactive; ? = inconclusive; · = no result shown; [ ] = remark or other dose. A selection: hits, their analogues and other compounds. The true share with any hit is near 0.4%. Unless noted, calls come from the whole dose curve; as a rule, active = well fitted curve in the direction sought with a large enough effect; inconclusive = small, poorly fitted or top-dose-only effect, or another doubt; inactive = no such curve, though single readings can be large; an effect the other way counts as inactive or inconclusive. Potency is the fitted concentration of half-maximal effect.

SMILES	RGS4 inh	EPAC2 agonist	EPAC1 ag	EPAC2 antagonist	ERG Ets-DNA blk	EPAC1 antagonist
C=CCSc1nc(-c2ccc(OC)cc2)c(C#N)c(=O)n1CC=C	-34%	-3%	-4%	40µM*	-5%	-7%
CCc1ccc2[nH]c(=O)c(CN(Cc3ccco3)Cc3nnnn3Cc3ccco3)cc2c1	-31%	·	·	·	·	·
Cc1cc2ccccn2c1C(=O)c1ccccc1F	-6%	12%	5%	45µM*	5%	-10%
COc1cccc(NC(=O)c2csc3c2CCCC3)c1	-14%	13%	100µM*	-9%	10%	155%
Cc1cc(/C=C2\SC(=S)N(Cc3ccco3)C2=O)c(C)n1-c1cccnc1	-28%	100µM*	-12%	51%	6%	-7%
Cc1ccc(NCc2ccccc2OCc2ccccc2F)cc1	-12%	16%	24%	0%	2%	-13%
CCOc1cc(S(=O)(=O)N(CC)CC)ccc1Cl	-2%	2%	6%	40µM*	9%	-4%
Oc1ccc(/C(Cc2ccccn2)=N\Nc2ccccc2)c(O)c1	-4%	8%	19%	45µM*	-5%	?
COc1cccc(CN2CC(O)=C(c3nc(-c4ccc(Cl)cc4)cs3)C2=N)c1	-14%	6.3µM*	-14%	10%	5%	2%
CCCN1C(=O)S/C(=C\c2ccc(N3CCOCC3)o2)C1=O	?	?	?	6%	15%	46%
CC1CCC(NC(=O)c2ccc(CS(=O)(=O)c3c(Cl)cccc3Cl)o2)CC1 (stereo not given)	-27%	·	·	·	6%	·
Oc1ccc(NCc2ccc(OCc3ccccc3)cc2)cc1	?	20%	9%	-16%	?	?
Cn1c(=O)c(N)c2c3c(c(Br)ccc31)C(=O)c1ccccc1-2	-25%	?	112µM*	30%	?	31%
CCCCn1c(=O)c2oc3ccccc3c2n(CC(=O)Nc2ccc(CC)cc2)c1=O	15%	·	·	·	-2%	·
Cc1ccc(-c2cn3nc(-c4ccccc4)c(-c4ccccc4)nc3n2)cc1	-10%	100µM*	16%	213%	2%	7%
CCOc1ccc(NC(=O)CN2C(C(=O)OC)=C(c3ccccc3)c3cc(Cl)ccc3S2(=O)=O)cc1	-3%	·	·	·	5%	·
COc1cc2nc(N3CCNCC3)nc(N)c2cc1OC	-7%	23%	9%	32µM*	-4%	?
COc1cc2ccccc2cc1C(=O)N1CC(C)CC(C)C1 (stereo not given)	26%	9%	-3%	28µM*	12%	-4%
O=c1[nH]c(Nc2ccccc2)cc2ccccc12	-47%	6%	-6%	?	-10%	50µM*
Brc1ccc(-c2csc(-c3c[nH]c4ccccc34)n2)cc1	1%	40µM*	16%	-4%	-14%	-5%
O=C(O)C1Nc2c(Cl)cc(Cl)c(Cl)c2C2C=CCC12 (stereo not given)	?	2%	10%	1%	3%	?
